23 molecules from PubChem BioAssay (EPA / NIEHS) can be followed below.

Activity calls are given as the source filed them. The calls were made as follows: active = hit-call score of the fitted dose curve at least 0.9, where 1 is the maximum; inactive = score below 0.9.

A short description of assay [1]: BSK_3C_SRB: Viability Assessment in the BioMAP Diversity Plus: 3C Assay (AID 2283023).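 Also: fitted both ways against DMSO so a hit may be signal rise or drop.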 As to conditions: primary human endothelial cells (HUVEC). A digest of the protocol:
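Cytotoxicity readout in parallel HUVEC 3C cultures: after 24 h compound exposure, cells fixed with 10% TCA, stained with 0.1% SRB and read at 560 nm. Gain or loss relative to DMSO fitted.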

The nature of assay [2]: BSK_3C_Vis: BioMAP Diversity Plus: 3C Assay for Morphology Visualization (AID 2283025).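 Also: fitted both ways so gain or loss versus DMSO counts.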 As to conditions: primary human endothelial cells (HUVEC). Put shortly: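 HUVEC, 3C system; light microscopy of morphology at 24 h post-dose. Bidirectional fit vs DMSO baseline. Secondary readout, background-control function.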
Read-out in assay [3]: Pselectin, SELP (gene 6403)
The experiment in a line: BSK_4H_Pselectin: BioMAP Diversity Plus: 4H Assay for Pselectin Biomarker Activity (AID 2283026). The following applies: primary human endothelial cells (HUVEC); actives raise or lower the signal. Put shortly: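 HUVEC, 24 h chemical exposure; P-selectin read by ELISA. Bidirectional curve fit vs DMSO baseline; gain or loss of signal scored.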

Assay [4] is described as follows: BSK_4H_SRB: Viability Assessment in the BioMAP Diversity Plus: 4H Assay (AID 2283027).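 Also: cells exposed to compound for 24 h before staining.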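 As to AC50: curves fitted both ways versus DMSO so AC50 may be loss or gain.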 The following applies: primary human endothelial cells (HUVEC). Put shortly: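 HUVEC, 24 h post-dose; 10% TCA fix, 0.1% SRB stain, A560 nm. Total protein = overt cytotoxicity, parallel to biomarker read. Bidirectional fit vs DMSO baseline.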
Assay [5] is described as follows: BSK_BE3C_SRB: Viability Assessment in the BioMAP Diversity Plus: BE3C Assay (AID 2283028).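 Also: measured 24 h after chemical dosing.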 As to conditions: primary human bronchial epithelial cells. A digest of the protocol:
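Cytotoxicity read-out: SRB (0.1%) staining of TCA-fixed (10%) human lung bronchial epithelial cells, absorbance 560 nm, 24 h post-dosing. Curves fitted both directions relative to DMSO.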

Read-out in assay [6]: Thrombomodulin, THBD (gene 7056)
The experiment in a line: BSK_3C_Thrombomodulin: BioMAP Diversity Plus: 3C Assay for Thrombomodulin Biomarker Activity (AID 2283029). As to conditions: primary human endothelial cells (HUVEC); actives raise or lower the signal. Put shortly: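 HUVEC, 3C conditions; compound 24 h; thrombomodulin by ELISA; bidirectional curve fit vs DMSO baseline; parallel SRB total-protein staining for cytotoxicity.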

Read-out in assay [7]: Urokinase-type plasminogen activator receptor (uPAR), PLAUR (gene 5329)
The experiment in a line: BSK_4H_uPAR: BioMAP Diversity Plus: 4H Assay for Urokinase-type plasminogen activator receptor (uPAR) Biomarker Activity (AID 2283030). The following applies: primary human endothelial cells (HUVEC); actives raise or lower the signal. Put shortly:
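uPAR level read by ELISA on HUVEC cultures (BioMAP 4H) 24 h post-dosing, analyzed for gain or loss relative to DMSO. Parallel SRB staining assessed overt cytotoxicity.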

Read-out in assay [8]: Vascular endothelial growth factor receptor 2 (Homo sapiens) (UniProt P35968)
Kind of assay: BSK_4H_VEGFRII: BioMAP Diversity Plus: 4H Assay for Vascular endothelial growth factor receptor 2 (VEGFR2) Biomarker Activity (AID 2283031). As to conditions: primary human endothelial cells (HUVEC); actives raise or lower the signal. A digest of the protocol: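 Measured by ELISA after 24 h of compound treatment: VEGFR2 on primary human umbilical vein endothelial cells, fitted in both directions relative to DMSO. Parallel cultures received SRB staining (560 nm) for overt cytotoxicity.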

Read-out in assay [9]: Matrix Metallopeptidase 1 (MMP1), MMP1 (gene 4312)
The experiment in a line: BSK_BE3C_MMP1: BioMAP Diversity Plus: BE3C Assay for Matrix Metallopeptidase 1 (MMP1) Biomarker Activity (AID 2283024). The following applies: primary human bronchial epithelial cells; actives raise or lower the signal. A digest of the protocol:
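ELISA read-out of MMP1 in human lung bronchial epithelial primary cultures, 24 h post-dose; bidirectional curve fit vs DMSO baseline, gain or loss of signal scored.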

Take `C=CN1CCCC1=O`: the result in assay [1], in [2], in assay [3], in [4], in assay [5] and in assay [6] was inactive. The outcome in assay [7] and in [8] was inactive.
For the molecule `CCCCOC(=O)c1ccccc1`, the result in assay [9], in assay [2], in [3], in assay [4], in [5] and in assay [6] was inactive. Also, in assay [8], the result was inactive.
Regarding `O=S1(=O)CCCO1`, the result in assay [3], in [4], in assay [5], in [6] and in assay [8] was inactive.
As to `CNC(C)=O`, the outcome in assay [9], in assay [2], in assay [3], in [4], in assay [5] and in [6] was inactive. For the same molecule, the outcome in assay [7] and in assay [8] was inactive.
The AC50 is the midpoint of the concentration-response curve, whichever way the signal moves. Regarding `O=C(O)c1ccc2c(c1)nc(C(=O)NC1CCN(C3CC3)CC1)n2Cc1cc(-c2ccc(Cl)s2)on1`, the AC50 in assay [3] was 0.952 µM (active); in assay [7] it was 0.0541 µM (active). For the same molecule, the result in assay [4], in assay [5], in assay [6] and in assay [8] was inactive.
On to `OC[C@H]1O[C@@](CO)(O[C@H]2O[C@H](CO)[C@@H](O)[C@H](O)[C@H]2O)[C@@H](O)[C@@H]1O`, for which the outcome in assay [1], in [2], in [3], in assay [4], in [5] and in assay [6] was inactive. Besides, the result in assay [7] and in assay [8] was inactive.
For `OCCNCCO`, the outcome in assay [1], in assay [9], in assay [3], in assay [4], in assay [5] and in [6] was inactive. For the same molecule, the outcome in assay [8] was inactive.
Turning to `O=C(O)[C@H](O)[C@@H](O)C(=O)O`, the outcome in [3], in assay [4], in assay [5], in assay [6] and in [8] was inactive.
Regarding `CCCCC(CC)C(=O)OCCOCCOCCOC(=O)C(CC)CCCC` (stereo not drawn), the outcome in assay [1], in assay [9], in [3], in assay [4], in assay [5] and in assay [6] was inactive. Moreover, the outcome in assay [7] and in assay [8] was inactive.
As for `COCc1nnc(-c2ccc[n+]([O-])c2)n1-c1c(Cl)c(Cl)cc2[nH]c(=O)c(=O)[nH]c12`, the result in assay [3], in assay [4], in assay [5], in assay [6] and in assay [8] was inactive.
For `O=c1[nH]cnc2c1ncn2[C@H]1CC[C@@H](CO)O1`, the outcome in assay [3], in assay [4], in assay [5], in [6], in [7] and in assay [8] was inactive.
Regarding `O=C(O)c1cccc(C[C@@H]2COc3ccc(OCc4nc5cc(F)ccc5s4)cc3[C@@H]2O)c1`, the result in assay [1], in [3], in [4], in [5], in assay [6] and in assay [8] was inactive.
Regarding `NC(N)=O`, the outcome in assay [1], in [2], in assay [3], in assay [4], in assay [5] and in assay [6] was inactive. Moreover, the result in assay [7] and in assay [8] was inactive.
For `CCCCN1C(=O)[C@@H]([C@H](O)C2CCCCC2)NC(=O)C12CCN(Cc1ccc(Oc3ccc(C(=O)O)cc3)cc1)CC2`, the result in assay [3], in [5], in assay [6] and in assay [8] was inactive. In addition, the results for the AC50 in assay [4] and in [7] were 23.6 µM (active) and 20 µM (active), respectively.
With `NC(=O)N1c2ccccc2C=Cc2ccccc21`, the result in assay [1], in [3], in assay [4], in assay [5], in assay [6] and in assay [7] was inactive. The outcome in assay [8] was inactive.
`c1ccc(C(O[C@@H]2CCCN(CCc3ccc4c(c3)OCO4)C2)c2ccccc2)cc1`: the AC50 in assay [2] was 9.8 µM (active); in [4], 25.4 µM (active); in [7] it was 15.5 µM (active). For the same molecule, the outcome in assay [3], in assay [5], in assay [6] and in assay [8] was inactive.
Take `CCc1ccc(O)c(C(C)(C)C)c1`: the AC50 in assay [1] was 31.2 µM (active); in [3] it was 32 µM (active); in assay [4], 32.8 µM (active). Besides, the outcome in assay [9], in assay [5], in [6] and in [8] was inactive.
As for `O=C(O)c1cccc(C(=O)O)c1`, the result in [9], in [3], in assay [4], in [5], in assay [6] and in assay [8] was inactive.
As for `c1ccc2ncccc2c1`, the result in assay [2], in assay [3], in assay [4], in [5], in assay [6] and in assay [8] was inactive.
Turning to `Cn1cc[nH]c1=S`, the result in assay [9], in [3], in [4], in assay [5], in [6] and in assay [7] was inactive. The result in assay [8] was inactive.
Take `CCOC(N)=O`: the result in assay [9], in assay [3], in assay [4], in assay [5], in [6] and in assay [7] was inactive. The outcome in [8] was inactive.
As to `CC(C)C(=O)Nc1ccc([N+](=O)[O-])c(C(F)(F)F)c1`, the result in assay [9], in [2], in assay [3], in assay [4], in assay [5] and in assay [6] was inactive. Besides, the outcome in assay [8] was inactive.
As for `CC(C)CC(C)O` (stereo not drawn), the outcome in [9], in [3], in assay [4], in assay [5], in assay [6] and in assay [8] was inactive.
